This is a sample that favours compounds with a hit; in the whole collection about 21% have one here.
Cycloheximide cs – counter-screen for Shiga toxin inhibitors: cycloheximide protein synthesis inhibition; cell reporter, cycloheximide protein synthesis inhibition counterscreen; max response, %; AID 2314; 12% of 300,000 active; in the data active = max response mostly above about 13%, no sharp cut-off; inactive = mostly below about 14%; also: read at 38.3 µM for the half of the compounds with a filed dose; 0% is about no effect
HCMV antiviral – blocks human cytomegalovirus replication | HFF cells, HCMV-luciferase reporter, 72 h; active compounds read low | activity change, negative = inhibition, % at 57.5 µM | 4.5% of 410,000 active | AID 1259415; in the data active = activity change below about -60%; inconclusive = no clear call, values can overlap the other calls; inactive = above about -39%; also: % is scaled to controls: 0 for no effect and ±100 for the full control effect
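Steps: HFFs plated, 16 h 37C; compounds added; HCMV-luciferase added to MOI 1 PFU/cell; 72 h 37C; OneGlo reagent, 5 min room temperature; luminescence read, normalized to controls.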
Shiga toxin inh – blocks Shiga toxin action in Vero cells; Vero cells, Shiga toxin protein synthesis inhibition reporter; inhibition, % at 38.7 µM; 9.2% of 290,000 active; AID 2315; in the data active = inhibition mostly above about 28%, no sharp cut-off; inactive = mostly below about 43%; also: 0% is about no effect
HCV inh – HCV inhibition | 3.4% of 340,000 active | AID 651820 | Huh7.5.1 HCVcc-Cre infection, luciferase reporter, 44 h | Potency, µM (highest dose often 41.8 µM), inactives show at the highest dose activity change, negative = inhibition, usual class: inhibitors; also: potency is read from the fitted curve at half-maximal effect; % is scaled to controls: 0 for no effect and ±100 for the full control effect
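Reporter virus HCVcc-Cre (~0.5 moi) infects cells exposed to compound; seeding density 1,000 cells/well with 4 h settling beforehand. Luminescence, 15 sec read, taken 44 h post-infection following a 15 min RT substrate incubation.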
Pf growth 48h – P. falciparum growth inhibition at 48 hours (one generation) | P. falciparum luciferase growth in erythrocytes, 48 h | AID 504832 | Potency, µM (highest dose often 28.7 µM), inactives show at the top dose activity change, negative = inhibition, most hits filed as inhibitors | 5.9% of 310,000 active; also: potency is read from the fitted curve at half-maximal effect; % is scaled to controls: 0 for no effect and ±100 for the full control effect
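A one-generation exposure of luciferase-tagged malaria parasites in RPMI 1640/Albumax erythrocyte culture, 37 C and 5% CO2. Inhibition is inferred from decreased luminescence after adding detection reagent.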
Pf growth 96h – P. falciparum growth inhibition at 96 hour, primary screen for plastid delayed-death inhibitors. P. falciparum luciferase reporter growth, 96 h. Potency, µM (top dose mostly 28.7 µM), for the others: at the highest dose activity change, negative = inhibition, hits mostly inhibitors. 6.9% of 320,000 active. AID 504834; also: potency is read from the fitted curve at half-maximal effect; % is scaled to controls: 0 for no effect and ±100 for the full control effect
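Infected RBCs, 2% Hct / 0.05% parasitemia final; luciferase-reporter P. falciparum; cpd 96 h, 37 C, 5% CO2; luciferase detection reagent; luminescence.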
Starred values were filed as active, the others as inactive; [ ] = remark or other dose. Unless noted, calls follow the shape of the dose curve; as a rule, active = well fitted inhibition curve with a large enough effect; inconclusive = small, poorly fitted or top-dose-only effect, or another doubt; inactive = no such curve, though single readings can be large or run the other way.

For Cc1cccc2c1-c1sc(C(=O)NCCCN3CCCC(C)C3)cc1CO2 (stereo not given) the results were Cycloheximide cs -4, HCMV antiviral -23, Shiga toxin inh -12, HCV inh 11µM*, Pf growth 48h inconclusive and Pf growth 96h 11%.
Screening C[C@H](CO)N1C[C@H](C)[C@@H](CN(C)Cc2ccc(C(=O)O)cc2)Oc2ccc(NS(=O)(=O)c3cn(C)cn3)cc2C1=O returned HCMV antiviral 8 and HCV inh 22%.
`COC(=O)C(CCSC)NS(=O)(=O)c1ccccc1Br` (stereo not given) gave Cycloheximide cs -7 and Shiga toxin inh -3.
`CCN(C(=O)COC(=O)c1ccccc1NCCO)C1CCS(=O)(=O)C1` (stereo not given) gave HCMV antiviral -1, HCV inh 6%, Pf growth 48h -17% and Pf growth 96h 16%.
Screening Cn1c(-c2cccnc2)cc2cnc(Nc3ccc(F)cc3)cc21 returned HCMV antiviral 31.
Screening Cc1sc2nc(SCC(=O)N(C)c3ccccc3)n(C)c(=O)c2c1C returned Cycloheximide cs -6, HCMV antiviral inconclusive, Shiga toxin inh -5, Pf growth 48h 8.3µM* and Pf growth 96h -3%.
`COc1ccc(OC)c(CN2CCC(C(=O)N3CCOCC3)CC2)c1` gave Cycloheximide cs -1, HCMV antiviral -32, Shiga toxin inh -1, HCV inh 30%, Pf growth 48h 0% and Pf growth 96h 9.3µM*.
Screening Cc1ccc(C(=O)CCC(=O)OCC(=O)N2c3ccccc3NC(=O)C2(C)C)cc1 returned HCMV antiviral -7, HCV inh inconclusive, Pf growth 48h 10% and Pf growth 96h 50%.
Cc1ccc(S(=O)(=O)N2CCC(=O)N(CCOC(=O)Nc3cccc(Cl)c3)CC2)cc1 was read as Cycloheximide cs -1, HCMV antiviral -64*, Shiga toxin inh 32, HCV inh inconclusive, Pf growth 48h -22% and Pf growth 96h -10%.
Screening O=C1c2ccccc2C(=O)N1Cc1cc(-c2ccccc2)no1 returned Cycloheximide cs 19*, HCMV antiviral 63, Shiga toxin inh 27*, HCV inh 13%, Pf growth 48h -5% and Pf growth 96h -12%.
CCC1CN(C(=O)N2CCC(C(=O)NCc3cc(OC)c(OC)c(OC)c3)CC2)c2ccccc2O1 (stereo not given) was read as Cycloheximide cs -7, HCMV antiviral 0, Shiga toxin inh -4, HCV inh inconclusive, Pf growth 48h inconclusive and Pf growth 96h inconclusive.
For O=C(Cc1nnc(NC(=O)c2ccccc2)s1)N/N=C/c1cccc(O)c1 the results were Cycloheximide cs 14*, HCMV antiviral 16, Shiga toxin inh 12, HCV inh -15%, Pf growth 48h 28% and Pf growth 96h inconclusive.
COc1ccc(CCNC(=O)CCc2c(C)nc3cc(-c4ccccc4OC)nn3c2C)c(OC)c1 was read as HCMV antiviral -14.
Screening O=C(O)COc1ccc(C(=O)Cc2ccc3c(c2)OCCCO3)c(O)c1 returned Cycloheximide cs -1, HCMV antiviral 12, Shiga toxin inh 11, HCV inh 3% and Pf growth 48h -16%.
For Cc1cccn2c(=S)[nH]nc12 the results were HCMV antiviral -16 and HCV inh -23%.
Screening Cc1ccc(S(=O)(=O)NC(=O)Nc2cccc(S(=O)(=O)N(C)C)c2)cc1 returned HCMV antiviral -25 and HCV inh -18%.
`COc1cc(OC)cc(C(=O)O/N=C(\N)c2ccccn2)c1` gave Cycloheximide cs 51*, HCMV antiviral -61*, Shiga toxin inh 116*, HCV inh inconclusive, Pf growth 48h inconclusive and Pf growth 96h inconclusive.
Screening O=C(O)CSCC(=O)Nc1ccc(C(=O)O)cc1 returned Cycloheximide cs 11, HCMV antiviral 15, Shiga toxin inh 20, HCV inh -8% and Pf growth 48h 6%.

Screening results: PubChem BioAssay, National Center for Advancing Translational Sciences (NCATS)
